The nature of test [1]: qHTS for Inhibitors of Cell Surface uPA Generation: Validation Assay (AID 493164).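 Note: RAW 264.7 macrophage cells exposed to compound for 18 h.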 A digest of the protocol: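 RAW 264.7, 4000 cells/well, o/n plating; cpd 7-pt 1:5 dilution 2.45 nM–38.3 uM final; 18 h, 37 C/5% CO2; ATP-Lite, 5 s luminescence exposure.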
For test [2], the target named is Peptidyl-prolyl cis-trans isomerase NIMA-interacting 1 (Homo sapiens) (UniProt Q13526). The test is described as follows: qHTS Validation Assay to Find Inhibitors of Pin1 (AID 504536; active = well fitted inhibition curve with a large enough effect in the polarisation, with a control signal flat, not every such curve was filed as active; the % refers to the polarisation; note: potency is the fitted concentration of half-maximal effect). Summed up:
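Fluorescence polarization competition: compounds (titration) displace HiFluor-488-labeled Pin1-1b peptide from Pin1 (0.3 uM final) in pH 7.5 HEPES buffer with DTT, 10 min at room temperature; %Activity normalized to no-enzyme wells, curves fitted.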

Test [3] deals with Phosphoglycerate kinase, glycosomal (Trypanosoma brucei brucei) (UniProt P07378). In words: qHTS Validation Assay to Find Inhibitors of Phosphoglycerate Kinase (AID 504547). A digest of the protocol: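 Inhibition of the enzyme is judged by a Kinase-Glo Plus luminescent signal following a one-hour incubation at room temperature. Because 1,3-BPG is unstable, it is made in situ by GAPDH at 100nM final; no-PGK wells define the baseline.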
Chain of Phosphoglycerate kinase, glycosomal (Trypanosoma brucei brucei) (P07378 whole entry, looked up): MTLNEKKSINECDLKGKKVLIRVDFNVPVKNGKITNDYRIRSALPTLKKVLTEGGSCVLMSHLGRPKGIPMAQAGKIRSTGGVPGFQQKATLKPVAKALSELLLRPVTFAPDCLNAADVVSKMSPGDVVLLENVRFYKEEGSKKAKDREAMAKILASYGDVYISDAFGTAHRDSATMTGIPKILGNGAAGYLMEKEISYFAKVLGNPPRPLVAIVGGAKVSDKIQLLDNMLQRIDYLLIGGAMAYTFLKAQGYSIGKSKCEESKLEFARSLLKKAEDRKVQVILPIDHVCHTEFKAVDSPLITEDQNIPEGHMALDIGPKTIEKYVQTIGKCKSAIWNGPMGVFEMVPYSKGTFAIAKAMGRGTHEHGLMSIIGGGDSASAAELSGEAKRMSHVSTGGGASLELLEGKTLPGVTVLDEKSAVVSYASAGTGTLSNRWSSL
For orientation: In qHTS, concentration-response curves come from the screen itself.

For test [4], the target named is phosphoglycerate mutase (Leishmania major) (UniProt Q4Q090). The test is described as follows: qHTS Validation Assay to Find Inhibitors of Phosphoglycerate Mutase (AID 504548). Note: series mostly up to about 58 µM. As to conditions: Potency: inhibition qHTS. Summed up:
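Lm PGAM 1.25nM final; 100 mM TEA pH 7.6, 5 mM MgCl2, 0.01% Tween-20; 45 min RT; Kinase-GloPlus, 10 min; end-point luminescence. Enzyme-free wells as negative controls.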

The target of test [5] is Ubiquitin carboxyl-terminal hydrolase 1 (Homo sapiens) (UniProt O94782). In words: Inhibitors of USP1/UAF1: Pilot qHTS (AID 504865). Note: nearly all actives have a fitted effect of over 35% in size. Note: potency is the fitted concentration of half-maximal effect. Summed up: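 Deubiquitinase activity followed as kinetic rhodamine fluorescence release from 150 nM Ub-Rho. 1 nM USP1/UAF1 with compound, after 15 min room-temperature preincubation, in HEPES pH 7.8 buffer containing TCEP, EDTA, BSA and Tween-20.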
Chain of Ubiquitin carboxyl-terminal hydrolase 1 (Homo sapiens) (O94782 whole entry, looked up): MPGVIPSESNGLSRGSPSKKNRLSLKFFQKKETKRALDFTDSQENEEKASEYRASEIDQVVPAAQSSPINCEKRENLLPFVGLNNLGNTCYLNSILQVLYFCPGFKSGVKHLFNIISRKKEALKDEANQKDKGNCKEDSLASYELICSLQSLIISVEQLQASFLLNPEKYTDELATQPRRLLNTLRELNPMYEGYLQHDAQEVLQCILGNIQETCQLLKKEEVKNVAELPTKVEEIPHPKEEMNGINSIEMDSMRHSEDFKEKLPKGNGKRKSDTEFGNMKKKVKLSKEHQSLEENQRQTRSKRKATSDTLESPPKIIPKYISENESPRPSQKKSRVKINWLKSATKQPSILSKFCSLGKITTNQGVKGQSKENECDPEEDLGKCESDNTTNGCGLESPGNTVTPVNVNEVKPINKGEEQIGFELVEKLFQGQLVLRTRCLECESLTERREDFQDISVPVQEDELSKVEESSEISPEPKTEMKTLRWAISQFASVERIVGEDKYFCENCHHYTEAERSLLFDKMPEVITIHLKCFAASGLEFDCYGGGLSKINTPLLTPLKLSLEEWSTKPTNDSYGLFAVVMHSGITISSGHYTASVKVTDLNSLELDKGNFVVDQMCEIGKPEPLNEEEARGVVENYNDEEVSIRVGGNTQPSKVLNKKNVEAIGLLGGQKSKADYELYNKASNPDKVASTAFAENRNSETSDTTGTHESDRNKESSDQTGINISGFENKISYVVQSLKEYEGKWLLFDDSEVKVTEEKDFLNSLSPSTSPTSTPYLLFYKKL

Test [6] in a line: qHTS for Inhibitors of ATXN expression: Validation of Cytotoxic Assay (AID 588349).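 Note: cells exposed to compound for 72 hr.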 A digest of the protocol:
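HEK293, compound dose series, 72 hr / 37 degrees C; viability via CellTiter Glo (intracellular ATP).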

Test [7] in a line: qHTS for Inhibitors of ATXN expression: Validation (AID 588378). Note: nearly all actives have a fitted effect of over 75% in size. Note: potency is the fitted concentration of half-maximal effect. A digest of the protocol: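 Luciferase luminescence (Bright-Glo) from an ATXN2-FFLuc HEK293 line after 24 h compound exposure at 37 °C, preceded by a CellTiter-Fluor fluorescence viability read. Serial dilutions of a reference ATXN2 inhibitor and a luciferase inhibitor served as controls.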

Records with an inconclusive call do not appear. Active and inactive are the calls of the source. Unless noted, calls come from the whole dose curve; as a rule, active = well fitted curve in the direction sought with a large enough effect; inconclusive = small, poorly fitted or top-dose-only effect, or another doubt; inactive = no such curve, though single readings can be large; an effect the other way counts as inactive or inconclusive.

Chain of phosphoglycerate mutase (Leishmania major) (Q4Q090 1-553): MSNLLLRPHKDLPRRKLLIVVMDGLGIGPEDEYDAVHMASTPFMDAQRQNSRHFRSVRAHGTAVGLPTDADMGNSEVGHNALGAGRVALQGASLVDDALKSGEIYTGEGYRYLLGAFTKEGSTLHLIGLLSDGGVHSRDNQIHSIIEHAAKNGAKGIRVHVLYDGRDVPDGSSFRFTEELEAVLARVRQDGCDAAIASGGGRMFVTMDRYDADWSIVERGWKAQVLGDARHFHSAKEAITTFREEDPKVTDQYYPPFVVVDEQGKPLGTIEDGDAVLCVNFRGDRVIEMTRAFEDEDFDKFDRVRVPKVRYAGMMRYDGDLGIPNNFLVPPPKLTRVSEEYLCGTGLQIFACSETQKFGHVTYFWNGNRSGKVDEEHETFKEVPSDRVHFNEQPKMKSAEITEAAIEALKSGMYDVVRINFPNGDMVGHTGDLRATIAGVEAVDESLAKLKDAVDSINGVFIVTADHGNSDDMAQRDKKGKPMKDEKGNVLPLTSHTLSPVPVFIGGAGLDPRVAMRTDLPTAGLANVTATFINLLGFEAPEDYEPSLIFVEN
Chain of Peptidyl-prolyl cis-trans isomerase NIMA-interacting 1 (Homo sapiens) (Q13526 whole entry, looked up): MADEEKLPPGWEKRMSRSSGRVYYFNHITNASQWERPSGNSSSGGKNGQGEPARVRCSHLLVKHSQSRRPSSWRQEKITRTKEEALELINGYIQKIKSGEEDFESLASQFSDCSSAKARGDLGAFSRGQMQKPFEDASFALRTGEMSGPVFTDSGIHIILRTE

Regarding `Nc1nc(Cl)nc2c1ncn2[C@@H]1O[C@H](COP(=O)(O)OP(=O)(O)OP(=O)(O)O)[C@@H](O)[C@H]1O`, in test [1], the call was inactive. Further, the Potency in test [2] was 30.1 µM (active). Besides, the Potency entry in test [3], in test [4], in test [5] and in test [6] was “inactive” in each case.

In the case of `C=C[C@H]1CN2CC[C@@H]1C[C@@H]2[C@@H](O)c1ccnc2ccc(OC)cc12`, the molecule was classed as inactive in test [1]. The Potency result in test [2], in test [3] and in test [4] was “inactive” each time.

For `O=C(c1ccc(Cl)cc1)N1CCN(c2ccc([N+](=O)[O-])c3ncccc23)CC1`, the molecule was classed as inactive in test [1]. The Potency entry in test [2], in test [3], in test [4], in test [5], in test [6] and in test [7] was “inactive” in each case.

For `CCc1c(C(=O)NCCc2ccc(N3CCCCC3)cc2)[nH]c2ccc(Cl)cc12`, the outcome in test [1] was inactive. The Potency result in test [2], in test [3], in test [4], in test [5], in test [6] and in test [7] was “inactive” each time.

As for `CC1OC1P(=O)(O)O` (configuration not stated), the molecule was called inactive in test [1]. In addition, the Potency result in test [2], in test [3], in test [4] and in test [6] was “inactive” throughout.

Consider `O=[N+]([O-])c1ccc2c(c1)S(=O)(=O)C=C2`, for which the molecule was classed as inactive in test [1]. For the same molecule, the Potency result in test [2], in test [3] and in test [4] was “inactive” throughout. Moreover, the Potency in test [7] is 6.31 µM (active).

In the case of `O=C1NC(=O)/C(=C/c2ccc3nccnc3c2)S1`, the call in test [1] was inactive. Also, the Potency result in test [2], in test [3], in test [4] and in test [6] was “inactive” each time.

In the case of `NC(=S)c1ccc[n+]([C@@H]2O[C@@H](COP(=O)([O-])OP(=O)(O)OC[C@H]3O[C@@H](n4cnc5c(N)ncnc54)[C@H](OP(=O)(O)O)[C@@H]3O)C(O)C2O)c1` (some centres not stated), in test [1], the result was inactive. For the same molecule, in test [2], the Potency is 19 µM (active). The Potency result in test [3], in test [4], in test [5], in test [6] and in test [7] was “inactive” throughout.

With `O=C(O)CC1CC(c2ccccc2)=NO1` (configuration not stated), the molecule was called inactive in test [1]. For the same molecule, the Potency entry in test [2], in test [3], in test [4], in test [5], in test [6] and in test [7] was “inactive” in each case.

Turning to `CCN(CC)c1ncnc2c1ncn2[C@@H]1O[C@H](COP(=O)(O)OP(=O)(O)C(Br)(Br)P(=O)(O)O)[C@@H](O)[C@H]1O`, the result in test [1] was inactive. Besides, the Potency entry in test [3], in test [4], in test [5], in test [6] and in test [7] was “inactive” in each case.

As to `C#C[C@]1(O)CC[C@H]2[C@@H]3CCC4=Cc5oncc5CC4(C)[C@H]3CCC21C` (some centres not stated), in test [1], the outcome was inactive. In addition, the Potency result in test [2], in test [3], in test [4], in test [6] and in test [7] was “inactive” in each case.

For the molecule `Nc1ncnc2c1ncn2[C@@H]1O[C@H](COP(=O)(O)CP(=O)(O)OP(=O)(O)O)[C@@H](O)[C@H]1O`, in test [1], the call was inactive. Besides, the Potency result in test [3], in test [4], in test [5] and in test [6] was “inactive” each time.

In the case of `C=CC(C)=C[C@@]1(C)SC(=O)C(C)=C1O`, the molecule was called inactive in test [1]. Also, the Potency entry in test [2], in test [3], in test [4], in test [5], in test [6] and in test [7] was “inactive” throughout.

With `CNC(=O)[C@H]1O[C@@H](n2cnc3c(NCc4ccc(N)cc4)ncnc32)[C@H](O)[C@@H]1O`, the molecule was called inactive in test [1]. Moreover, the Potency result in test [2], in test [3], in test [4], in test [5], in test [6] and in test [7] was “inactive” each time.

As to `N#C/C(=C\c1ccc(-c2cc(Cl)ccc2Cl)o1)C(=O)Nc1cccc2ncccc12`, in test [1], the call was inactive. Moreover, the Potency entry in test [3] and in test [4] was “inactive” in each case. Also, the Potency in test [5] is 15.8 µM (active).

On to `O=C(c1ccc(OCCCc2cnc[nH]2)cc1)C1CC1`, for which the molecule was classed as inactive in test [1]. Besides, the Potency entry in test [2], in test [3], in test [4], in test [5], in test [6] and in test [7] was “inactive” each time.

`Clc1ccc(N2CCN(Cc3cc4ccccn4n3)CC2)cc1`: the outcome in test [1] was inactive. The Potency result in test [2], in test [3], in test [4], in test [5], in test [6] and in test [7] was “inactive” throughout.

The values are drawn from PubChem BioAssay (NCATS).
